# In PubChem BioAssay AID686979 (National Center for Advancing Translational Sciences (NCATS), 2013):
# Among all 420,000 compounds or so, about 50,000 (12%) were called active. About 26% were inconclusive and are not listed. The full list was thinned out, with actives kept by preference. Unmarked numbers belong to inactive results. The call rests on the fitted dose curve; in most records, active means well fitted inhibition curve with a large enough effect; inconclusive means small, poorly fitted or top-dose-only effect; inactive means flat fitted curve, though single readings scatter.
# Assay: qHTS for Inhibitors of human tyrosyl-DNA phosphodiesterase 1 (TDP1): qHTS in cells in presence of CPT; further: nearly all actives have a fitted effect of over 55% in size
# Conditions: chicken DT40 Tdp1-/-;hTDP1 cells + 20 nM CPT, ATP luminescence, 48 h; series mostly up to 46.2 µM; activity change, negative = growth inhibition: at the top concentration
# Outline: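 Chicken DT40 Tdp1-/- cells complemented with human TDP1, 400 cells/well, exposed to compounds plus 20 nM camptothecin for at least 48 h at 37 C; viability read as ATP content by CellTiter-Glo luminescence.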
# On the % scale 0 is the no-effect control and ±100 the full control effect; potency means the concentration at half of the fitted maximal effect.
SMILES,Potency,"activity change, negative = growth inhibition [%]"
CCc1ccc(-n2nc(C)c3c(C)cc(=O)n(CC(=O)Nc4ccc(F)cc4C)c32)cc1,–,-9.33
CCOC(=O)C1C(c2ccc(O)cc2)NC(=O)NC1(O)C(F)(F)F (centres undefined),–,-3.04
Cc1cccn2c(=O)c3cc(C(=O)NC4CCCCC4)sc3nc12,–,-26.2
COC(=O)C1=C(C(=O)OC)[C@@H]2N(Cc3ccccc3)c3ccccc3[C@@]23C[C@@H](C(=O)OC)N(S(=O)(=O)c2ccc(C(F)(F)F)cc2)C3=N1,–,-26.2
CC(=O)Nc1ccc(NC(=O)CSc2nnc(COc3ccccc3C)n2CC2CCCO2)cc1 (centres undefined),–,-5.96
CC(=O)Nc1ccc(SCC(=O)NC(=O)c2ccc(Cl)cc2)cc1,–,-14.9
Cc1ccccc1/C=C\c1nc(O)c([N+](=O)[O-])c(=O)[nH]1,–,1.6
COc1ccc(NC(=O)c2oc3ccc(S(=O)(=O)N4CCOCC4)cc3c2C)cc1,11.6 µM (active),–
CC1CN(C(=O)CCC(=O)NC2CCN(Cc3ccccc3)CC2)c2ccccc2O1 (centres undefined),23.1 µM (active),–
CCN(CC)CCCN=Cc1c(O)n(-c2ccc(C)cc2)c(=O)c2ccccc12,–,2.69
FC(F)(F)c1nnc2sc(-c3ccco3)nn12,–,-5.91
COc1cc(NC(=S)N2CCCC(C)C2)cc(OC)c1OC (centres undefined),–,-22.1
COc1ccc(CN2CCNC(=O)C2CC(=O)N(C)Cc2ccccn2)cc1OC (centres undefined),–,3.3
O=C(Cc1ccc(Br)cc1)NCCc1ccccc1,–,-16.5
CC1(C(=O)NCCc2c[nH]c3ccccc23)C=CC2(CCCCC2)N1C(=O)c1ccccc1 (centres undefined),18.4 µM (active),–
CCOC(=O)C1=CCC2C(=O)N(Cc3ccccc3)C(=O)C12 (centres undefined),–,-14.7
CCc1ccc(NC(=O)N2CCc3ccccc3C2)cc1,–,-21.3
Cc1ccc(S(=O)(=O)N2CCN(c3ccccc3)CC2)cc1C,–,4.16
COCCN(C(=S)Nc1ccccc1OC)C1CCN(C(C)C)CC1,–,13.3
C=CCOc1cccc(CNCc2cccnc2)c1,–,-0.189
O=C(c1ccccc1F)N1CCN(S(=O)(=O)c2ccc(Br)cc2)CC1,–,-17.3
COc1ccc(N2CCN(S(=O)(=O)c3cc(Br)cnc3N)CC2)cc1,–,20.1
Clc1cc(-c2ccc(/C=N/n3cnnc3)o2)ccc1Br,–,36
CSc1nsc(SCC(=O)Nc2cc(C(=O)O)ccc2C)n1,–,-9.95
CCNC(=O)C1CCCN(C(=O)c2cc(F)ccc2C)CC1 (centres undefined),–,-17.5

SMILES,Potency,"activity change, negative = growth inhibition [%]"
COC(=O)c1ccc(NC(=O)C23CC4CC(C2)CC(n2cnc(Cl)n2)(C4)C3)cc1,20.6 µM (active),–
COc1cc(/C=C/C(=O)OCC(=O)NC2CC2)cc(OC)c1OC,–,4.67
COC(=O)C1CCN(C(=O)NC2CC(=O)N(c3ccc4c(c3)OCCO4)C2)CC1 (centres undefined),–,1.67
Cc1[nH]c2ccccc2c1C(=O)CN1CC(C)CC(C)C1 (centres undefined),11.6 µM (active),–
COc1ccccc1C(=O)NC(CCSC)C(=O)N1CCN(C(C)=O)CC1 (centres undefined),–,-0.07
COc1ccc(NC(=O)c2ccc3nc(CCc4ccccc4)oc3c2)c(OC)c1,–,-26.7
N#CCC(=O)N/N=C/c1ccc(SCC(=O)Nc2ccccc2)o1,–,-23.9
Cc1cc(/C=N/Nc2ccc([N+](=O)[O-])cn2)c(C)n1-c1cccc(C(=O)O)c1,–,-21.9
O=S(=O)(Nc1cc(Cl)ccc1N1CCOCC1)c1ccccc1Cl,–,-20.2
CCCCNc1nc2c(c(=O)n(C)c(=O)n2C)n1Cc1cccc(OC)c1,2.91 µM (active),–
CCCOc1ccc(C(=O)Nc2ccc3oc(-c4cccc(Cl)c4Cl)nc3c2)cc1,8.2 µM (active),–
CC(NCCc1ccc(S(N)(=O)=O)cc1)C(=O)NCc1ccccc1 (centres undefined),–,-21.1
O=C(C1CC(=O)N(c2ccc(Br)cc2)C1)N1CCCC1 (centres undefined),–,-5.65
CCCOc1ccc(N/C=C/C(=O)C(C)(C)C)cc1,–,-14.5
Cc1noc(C)c1C(=O)OC(C)C(=O)Nc1ccc2c(c1)OCO2 (centres undefined),–,-10.9
COc1ccc(/C=C/C(=O)NC(=S)N2CCCC(C(N)=O)C2)cc1 (centres undefined),–,15
COc1ccc(Nc2cc(C)nc(-n3nc(C)cc3C)n2)cc1,0.517 µM (active),–
Cc1ccc(C(=O)N2CCN(C(=O)N3CCOCC3)CC2)cc1,–,-0.646
COc1ccccc1CCC(=O)OCC(=O)N1CCN(S(=O)(=O)c2ccc(C)cc2C)CC1,25.9 µM (active),–
COc1ccc(C(=O)CCc2ccccc2O)c(OC)c1,–,5.83
CCCNC(=O)N1CCC(c2ccc3c(c2)OCO3)CC1,–,-2.65
Cc1cccc(N(C)C(=O)c2cc3c(=O)[nH]c4ccc(C)cc4c3s2)c1,2.06 µM (active),–
CCOC(=O)C1=CN(Cc2ccc(Br)cc2)S(=O)(=O)NC1C (centres undefined),–,-10.2
Cc1nn(CCOc2ccccc2)c(=O)n1-c1ccccc1F,–,-4.12
